# Results reported in ChEMBL document CHEMBL1157539, “Thousands of chemical starting points for antimalarial lead identification” (Nature, 2010).
# Test system: HepG2
# Assay: GSK_TCMDC: Percent inhibition of human HepG2 cell line. Test compounds present at 10uM.
# Assay type: functional
row,SMILES,Inhibition
1,CCOC(=O)c1nc(-c2cc(Cl)nc(Cl)c2)[nH]c1NC(=S)NCCCN1CCOCC1,13%
2,COc1cc(CNC[C@@H](O)[C@H](Cc2ccccc2)NC(=O)c2cc(C3CCCC3)cc(N3CCCS3(=O)=O)c2)cc(OC)c1.Cl,31%
3,COc1ccc2nccc([C@@H](O)CN3CCC(NCc4ccc5c(c4)oc(=S)n5C)CC3)c2c1.O=C(O)/C=C/C(=O)O,14%
4,CCOc1cc(Cc2cnc(N)nc2N)cc(OCC)c1OCC,0%
5,Cc1cccc(C(=O)Nc2ccnc(N3CCC(N(C)Cc4ccccc4)CC3)c2)c1.O=C(O)C(F)(F)F,12%
6,CN(C)CCNC(=O)[C@H](CC1CCCCC1)NC(=O)c1ccc(O)c(-c2ccc(Cl)c(Cl)c2)c1,0%
7,Cc1nc(Nc2ccc(F)cc2)nc(N2CCc3ccccc3C2C)c1CO (stereo unspecified),0%
8,CC1CCCN(C(=O)C(C)Nc2cc(Cl)ccc2N2CCOCC2)C1 (stereo unspecified),0%
9,COc1cc(Nc2ccnc3cc(-c4ccccn4)ccc23)cc(OC)c1OC.Cl,0%
10,CCN(CCCN1CCCCC1)c1cc(C)nc(Nc2cccc(C(F)(F)F)c2)n1.O=C(O)C(F)(F)F,25%
11,CC1CN(Cc2ccc(-c3ccc(-c4nc5cc(F)ccc5[nH]4)s3)cc2)CC(C)O1.O=C(O)C(F)(F)F (stereo unspecified),35%
12,COc1ccc(Nc2nccc(-c3cccc(NC(=O)c4cc5cc(F)ccc5[nH]4)c3)n2)cc1,3%
13,N#Cc1cc(C(=O)Nc2ccccc2)c(N)nc1SCC(=O)NC(c1ccccc1)c1cccs1 (stereo unspecified),34%
14,O=C(Nc1nc(-c2ccccn2)cs1)c1ccccc1COc1ccccc1,34%
15,COc1ccc(C2=CCN(c3ccc(Cl)c(Cl)c3)C2=O)cc1OCCN1CCCCC1.Cl,19%
16,CC1(CCc2ccccc2)N=C(Nc2ccc(Cl)cc2)N=C(N)C1c1ccc(Cl)c(Cl)c1 (stereo unspecified),81%
17,C[C@H](Cc1ccc(OCCCCCCOc2ccc(C[C@@H](C)N[C@H](C)c3ccccc3)cc2)cc1)NC[C@H](O)c1cccc(Cl)c1.Cl,99%
18,Cc1[nH]n(-c2cccc(Cl)c2)c(=O)c1-c1ccc(Cl)cc1,0%

row,SMILES,Inhibition
1,OC(CNCc1cccc(Oc2ccc(Cl)cc2)c1)c1cccc(C(F)(F)F)c1 (stereo unspecified),0%
2,Cc1cc(=O)[nH]c2cc(Nc3ccnc(Nc4cccc(C(N)=O)c4)n3)ccc12.Cl,27%
3,COc1cc(C(C)C)nc2ccc(NC(=O)c3ccc(C(=O)Nc4ccc5nc(C(C)C)cc(OC)c5c4)cc3)cc12,39%
4,COc1cc(OC)c(NC(=O)C2c3ccccc3C(=O)N(CC(C)C)C2c2cccs2)cc1Cl (stereo unspecified),9%
5,Fc1cccc2sc(Nc3nc(-c4ccccn4)cs3)nc12,30%
6,CCCCSc1ccc2nc(-c3c[nH]c4ccc(C#N)cc34)cn2c1,3%
7,CC1CCCN1Cc1ccc(-c2ccc3c(=O)cc(CCc4cccc(F)c4F)n(CC(=O)N(C)Cc4ccc(-c5ccc(C(F)(F)F)cc5)cc4)c3n2)cc1.O=C(O)C(O)C(O)C(=O)O (stereo unspecified),0%
8,COc1c(CN2CCCC2)cccc1-c1cc2c(-c3ccc(C(=O)O)c(C(C)C)c3)ccnc2[nH]1.O=C(O)C(F)(F)F,56%
9,CS(=O)(=O)NCCCNCc1ccc(-c2ccc(-c3nc4cc(F)ccc4[nH]3)cc2)cc1.O=C(O)C(F)(F)F,17%
10,COc1cc2c(cc1N1CC(C)NC(C)C1)N(C(=O)c1ccc(-c3ccc(-c4ncc[nH]4)cc3C)cc1)CC2 (stereo unspecified),7%
11,CCN(CC)CCN(Cc1ccc(-c2ccc(C(F)(F)F)cc2)cc1)C(=O)Cn1c(CCc2cccc(F)c2F)cc(=O)c2c1CCCC2.O=C(O)C(O)C(O)C(=O)O,93%
12,N#Cc1cccc(C(=O)NC2CCN(c3ccnc(Nc4ccc(F)cc4)n3)C2)c1 (stereo unspecified),4%
13,Cl.O=C(C=Cc1ccc(C(=O)Nc2ccc(C3=NCCN3)cc2)cc1)Nc1ccc(C2=NCCN2)cc1,0%
14,CCN(CCS(C)(=O)=O)Cc1ccc(-c2ccc3ncnc(Nc4ccc(OCc5cccc(F)c5)c(Cl)c4)c3c2)o1.Cc1ccc(S(=O)(=O)O)cc1,5%
15,CC(C)c1ccc(O)cc1Nc1ccnc2ccc(C(F)(F)F)cc12,6%
16,Cn1ccnc1Sc1ncccc1[N+](=O)[O-],0%
17,Cc1cc(=NN=Cc2ccccc2Cl)c2cccc(C)c2[nH]1,10%
18,COc1cccc(NC(=O)Cn2c(C)c(C(=O)C(F)(F)F)c3ccccc32)c1,2%
